The whole screen tested about 400,000 compounds, of which about 13,000 (3.2%) were called active. Inconclusive results (about 18%) are left out. Only a selection was taken, and actives are over-represented in it overall. A number with no mark means an inactive call. Calls follow the shape of the dose curve; as a rule, active = well fitted cell-killing curve with a large enough effect; inconclusive = small, poorly fitted or top-dose-only effect, or effect the other way; inactive = flat fitted curve, though single readings scatter.
% is scaled to controls: 0 for no effect and ±100 for the full control effect; potency is read from the fitted curve at half-maximal effect.

The nature of the experiment: qHTS assay for MDR1-selective chemotherapeutics: Primary screen using the drug-selected MDR subline cells KB-V1. Also: nearly all actives have a fitted effect of over 60% in size. The settings on record: KB-V1 MDR cells viability, CellTiter-Glo, 72 h; series mostly up to 46.1 µM; activity change, negative = cytotoxicity: at the top concentration. In a few lines:
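Cytotoxicity via CellTiter-Glo luminescence after 72 h compound exposure at 37 degrees C. Cells: drug-selected KB-V1 line, DMEM phenol-red free plus 10% FBS. Compounds tested at multiple concentrations; normalized data fitted to concentration-effect curves.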
(In general: qHTS replaces the single test concentration by a dilution series.)
Turning to `O=C(NCCOc1ccccc1)c1ccccc1F`, the “activity change, negative = cytotoxicity” value was -0.571%.

For the compound `CCC(=O)N1CCc2cc(Br)cc(S(=O)(=O)CCC(=O)NCCc3ccc(OC)c(OC)c3)c21`, the “activity change, negative = cytotoxicity” value is 0%.

In the case of `CCn1c(CNC(=O)c2ccc(OC)c(OC)c2)nnc1SCC(=O)Nc1ccccc1`, the “activity change, negative = cytotoxicity” value is -12.5%.

For the compound `Cn1c(=O)c2c(n3c4ccccc4nc13)NC(=O)CC2c1cccc(Cl)c1` (stereo unspecified), the “activity change, negative = cytotoxicity” value is 1.02%.

In the case of `Cc1ccc2[nH]c(=O)c(CN(CCCN(C)C)C(=O)Nc3cccc(Cl)c3)cc2c1`, the Potency was 18.4 µM (active).

As for `COc1ccc(-c2[nH][nH]c(=O)c2NC(=O)c2ccc([N+](=O)[O-])cc2)cc1`, the “activity change, negative = cytotoxicity” value is 13.7%.

In the case of `Fc1ccc(-c2nn(-c3ccccc3Cl)c3c2cnc2ccccc23)cc1`, the “activity change, negative = cytotoxicity” value is -20.6%.

`C[C@@H]1CN([C@H](C)CO)C(=O)c2cc(Br)cnc2O[C@@H]1CN(C)Cc1cncnc1`: the “activity change, negative = cytotoxicity” value was -10.7%.

Consider `CC1Cc2ccccc2N1C(=O)CSc1nnc(-c2ccc(S(=O)(=O)N3CCCC3)cc2)n1C` (stereo unspecified), for which the Potency is 16.4 µM (active).

`O=C(NCc1ccccc1)C1c2ccccc2OCC(=O)N1CCCN1CCOCC1` (stereo unspecified): the “activity change, negative = cytotoxicity” value was 0%.

Take `O=C(COc1ccccc1F)NC1CC1`: the “activity change, negative = cytotoxicity” value was -1.57%.

In the case of `COc1ccc(N2C(=O)CSC23C(=O)N(Cc2cccc(F)c2)c2ccccc23)cc1Cl` (stereo unspecified), the Potency was 16.4 µM (active).

As to `COc1cccc(-c2cnc(C(O)c3ccccc3OC)[nH]2)c1` (stereo unspecified), the “activity change, negative = cytotoxicity” value was 14.8%.

With `C[C@@H]1CN([C@@H](C)CO)C(=O)c2cc(Br)cnc2O[C@@H]1CN(C)C(=O)C1CCCCC1`, the “activity change, negative = cytotoxicity” value is -14.1%.

Turning to `C[C@@H]1CCCCO[C@H](CN(C)Cc2ccccc2)[C@@H](C)CN([C@H](C)CO)C(=O)c2cc(NS(=O)(=O)c3ccc(Cl)cc3)ccc2O1`, the “activity change, negative = cytotoxicity” value is -12.7%.

With `CN(CCC#N)c1ccc(C=O)cc1`, the “activity change, negative = cytotoxicity” value is -7.28%.

Consider `Cc1cc(N2CCN(S(=O)(=O)c3ccc(C)c(C)c3)CC2)c2ccccc2n1`, for which the Potency is 3.26 µM (active).

For the compound `CC1(C)C=Cc2c(ccc(C(=O)/C=C/c3ccccc3)c2O)O1`, the “activity change, negative = cytotoxicity” value is 0%.

In the case of `C[C@H](CO)N1C[C@H](C)[C@@H](CN(C)Cc2ccc3c(c2)OCO3)OCc2cnnn2CCCC1=O`, the “activity change, negative = cytotoxicity” value is 25.2%.

For `COc1ccc2c(c1)CCNC2Cc1ccc(OC)c(O)c1` (stereo unspecified), the “activity change, negative = cytotoxicity” value was -11.2%.

For the compound `O=C(NCCC1CCCCN1S(=O)(=O)c1cccs1)C(=O)Nc1ccc(F)cc1F` (stereo unspecified), the Potency is 14.6 µM (active).

Regarding `COC(=O)[C@@]1(Cc2ccc(OC)cc2)[C@H]2c3cc(C(=O)N4CCCC4)n(Cc4ccc(OC(F)(F)F)cc4)c3C[C@H]2CN1C(=O)c1ccccc1`, the Potency is 20.6 µM (active).

Take `Cc1c(Cl)cccc1NC(=O)Nc1ccc(C(=O)N2CCCC2)cc1`: the Potency was 16.4 µM (active).

For `Cc1nnc(SCC(=O)N2CCN(c3ccccc3)CC2)n1-c1ccccc1`, the “activity change, negative = cytotoxicity” value was -5.39%.

Regarding `COc1ccc(N(Cc2ccccc2)S(=O)(=O)c2cccc(C(=O)O)c2)cc1`, the “activity change, negative = cytotoxicity” value is -6.55%.

Consider `O=C(Nc1ccc2c(c1)[C@@H]1C[C@@H](CC(=O)N3CCCCC3)O[C@@H](CO)[C@@H]1O2)NC1CCCCC1`, for which the “activity change, negative = cytotoxicity” value is 3.39%.

On to `COc1ccc(Br)cc1CN1CCN(C(=O)c2cccc(OC)c2OC)CC1`, for which the “activity change, negative = cytotoxicity” value is -7.38%.

`COc1ccc(OCCNC(=O)c2cc(C3CC3)nc3c2cnn3C(C)C)cc1`: the Potency is 8.2 µM (active).

For `COc1ccc(C(=O)NC2CC2)cc1OC1CCN(Cc2cnn(C)c2)CC1`, the “activity change, negative = cytotoxicity” value was 2.24%.

In the case of `CCCCn1nnnc1C(c1cc2ccccc2o1)N(C)Cc1ccc(Cl)c(Cl)c1` (stereo unspecified), the “activity change, negative = cytotoxicity” value was -11%.

`O=C(Nc1ccc2c(c1)CCC2)c1cccc(S(=O)(=O)N2CCN(c3ccc(F)cc3)CC2)c1`: the “activity change, negative = cytotoxicity” value is 3.08%.

In the case of `O=C1CC(c2ccc(F)cc2F)c2cc3c(cc2N1)OCO3` (stereo unspecified), the “activity change, negative = cytotoxicity” value was 0%.

On to `Cc1ccc(Cc2c(-c3ccc(C)cc3)nc3c4ccccc4ccn23)cc1`, for which the “activity change, negative = cytotoxicity” value was 2.79%.

Consider `CC1(C)OC(=O)C2=C(CC(c3ccccc3)OC2CCc2ccccc2)O1` (stereo unspecified), for which the “activity change, negative = cytotoxicity” value was -13.9%.

For the compound `CCOC(=O)C1CCCN(C(=O)C2CCN(S(=O)(=O)c3ccc(Cl)c(C(F)(F)F)c3)CC2)C1` (stereo unspecified), the Potency was 20.6 µM (active).

Consider `NC(=O)c1ccccc1N(Cc1ccccc1)S(=O)(=O)c1ccccc1`, for which the “activity change, negative = cytotoxicity” value was 0%.

Regarding `Cc1cccc(-c2cnc(C(O)c3ccc4ccccc4c3)[nH]2)c1` (stereo unspecified), the “activity change, negative = cytotoxicity” value was -2.55%.

With `CCCN(Cc1cc2cccc(C)c2[nH]c1=O)S(C)(=O)=O`, the “activity change, negative = cytotoxicity” value is 0%.

For the compound `Cc1nn(Cc2ccc(Cl)cc2)c(Cl)c1/C=N/NC(=O)c1cccnc1`, the “activity change, negative = cytotoxicity” value is 1.6%.

For `C=CCN1CCN(c2ccncc2S(=O)(=O)N2CCN(C)CC2)CC1`, the “activity change, negative = cytotoxicity” value was -1.22%.

With `Fc1cccc(Cc2c(-c3cccc(Cl)c3)nc3ccc(Br)cn23)c1`, the “activity change, negative = cytotoxicity” value is 11.4%.

`COc1ccccc1CNC(=O)CCCCn1c(=O)c2ccccc2n(CC(=O)Nc2cc(Cl)ccc2C)c1=O`: the “activity change, negative = cytotoxicity” value was -4.31%.

Take `Cc1cc(C)c2[nH]c(=O)c(CN(Cc3ccccc3)C(=S)NCCCN(C)C)cc2c1`: the “activity change, negative = cytotoxicity” value was 20.3%.

Turning to `CC(=O)c1ccc(NC(=O)c2cc(-c3cccs3)on2)cc1`, the “activity change, negative = cytotoxicity” value was -21.1%.

As for `CCCN(CC1COc2ccccc2O1)C(=S)Nc1ccc(C)cc1` (stereo unspecified), the “activity change, negative = cytotoxicity” value was 0.384%.

Consider `COc1ccc2c(CN3CCN(S(=O)(=O)c4cccs4)CC3)cc(=O)oc2c1`, for which the Potency was 13 µM (active).

For the compound `Cc1ccc(S(=O)(=O)NCc2csc(C)n2)c(C)c1`, the “activity change, negative = cytotoxicity” value is 10.2%.

As for `CCOC(=O)c1cccc(NC(=O)C(Cc2ccccc2)NS(=O)(=O)c2cccc3nsnc23)c1` (stereo unspecified), the “activity change, negative = cytotoxicity” value was -8.85%.

For `CN(C)CCNC(=O)Nc1cccc(Cl)c1Cl`, the “activity change, negative = cytotoxicity” value was -2.58%.

Take `CC1CCCCN1CC(=O)N1CCCc2c1c(=O)oc1ccc(OCc3ccccc3)cc21` (stereo unspecified): the “activity change, negative = cytotoxicity” value was -18%.

`C[C@H]1Cn2cnc(C(=O)N[C@@H](Cc3c[nH]c4ccccc34)C(=O)OC(C)(C)C)c2C(=O)N1`: the “activity change, negative = cytotoxicity” value is -0.784%.

The values above are taken from PubChem BioAssay AID1347076 (National Center for Advancing Translational Sciences (NCATS), 2019).
